# SRC1 inh = inhibits human SRC1 coactivator | inhibition, % at 3.6 µM | HEK293 GAL4-SRC1 luciferase reporter, luminescence | AID 588354 | 360,000 compounds, 0.12% hits;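 active = inhibition above the campaign mean plus 3 SD, with each screening campaign given its own cutoff, cut at about 60% in these data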;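 also: 0% = DMSO treated cells and 100% = gossypol at 36 µM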
# NCOA2 inhibitor = human SRC2 (NCOA2) inhibition; inhibition, % at 9 µM; 370,000 compounds, 0.17% hits; Q15596; AID 651957; HEK293 GAL4-SRC2 luciferase reporter, luminescence;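 active = inhibition above the mean inhibition of all tested compounds plus 3 SD, set per campaign, cut at about 52% in these data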;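 also: 0% = DMSO treated cells and 100% = cells given Gossypol at 36 µM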
# NCOA3 inh = inhibitors of human steroid receptor coactivator 3 (SRC3); inhibition, % at 3.6 µM; AID 588352; 360,000 compounds, 0.17% hits; Q9Y6Q9; HEK293 GAL4-SRC3 luciferase reporter, luminescence;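 active = inhibition above a per-campaign cutoff, the mean of all compounds plus 3 SD, cut at about 60% in these data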;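 also: 0% = DMSO-treated cells and 100% = gossypol-treated cells at 36 µM; higher means less SRC3-driven luciferase light from the GAL4 reporter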
# COUP-TFII inh = inhibitors of human COUP-TFII (NR2F2); P24468; HEK293T NGFI-A luciferase reporter, luminescence; inhibition, % at 8.6 µM; 370,000 compounds, 0.7% hits; AID 686940;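 active = inhibition above a per-plate cutoff, mean inhibition of test wells between control levels plus 3 SD, cut at about 38% in these data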;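 also: cells cotransfected with COUP-TFII expression vector driving the NGFI-A reporter; 0% = median of COUP-TF2 test wells and 100% = reporter-only cells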
# NR5A2 inv ag = NR5A2 inverse agonism in reporter assay; inhibition, % at 3.6 µM; HEK293T StAR-luciferase reporter, LRH-1 transfected, 24 h; 360,000 compounds, 0.13% hits; O00482;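 active = inhibition above the mean inhibition of all tested compounds plus 3 SD, cut at about 73% in these data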;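 also: 0% = DMSO wells and 100% = reporter-only cells lacking LRH-1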
# VP16 Luc counter = inhibits VP16 reporter, flagging COUP-TFII antagonist hits; shares compounds with COUP-TFII inh; HEK293 Gal4-VP16 luciferase reporter, luminescence; inhibition, % at 8.5 µM; 2,500 compounds, 25% hits; AID 687007; in the data active = inhibition above about 13%
# COUP-TFII conf = COUP-TFII (NR2F2) inhibition, confirmation assay. shares compounds with COUP-TFII inh. HEK293 NGFI-A luciferase reporter, luminescence. inhibition, % at 8.5 µM. 2,500 compounds, 45% hits. AID 687008;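 active = mean inhibition over three repeats above a set limit taken from the earlier primary screen, cut at about 38% in these data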;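 also: 100% = cells given the luciferase reporter alone without the COUP-TF2 vector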
# * marks the source's active call; other numbers are inactive results; i = inactive; . = no result given; ! = not active in a repeat. Shown are actives, neighbours in structure and some others; about 0.84% of the full set was active somewhere.
SMILES,SRC1 inh,NCOA2 inhibitor,NCOA3 inh,COUP-TFII inh,NR5A2 inv ag,VP16 Luc counter,COUP-TFII conf
CCNc1nc2c(c(=O)n(C)c(=O)n2C)n1Cc1ccc(Cl)cc1,25,26,15,53*,29,6,36
COC(=O)[C@]12C[C@H](CC(=O)NCc3ccccc3)C(=O)N(Cc3ccc(Cl)cc3Cl)C1=C[C@H](C(C)C)O[C@@H]2C1CC1,.,-1,.,30,.,.,.
NS(=O)(=O)c1ccc(Oc2ccc(S(N)(=O)=O)cc2)cc1,3,7,-8,8,-6,.,.
CSc1ncnc2c1ccn2CC(=O)Nc1ccc(C)c(C)c1,-20,0,-2,1,-3,.,.
CCCN(CCC)CC(C)(C)NS(=O)(=O)c1ccc(Cl)cc1,-15,13,-9,7,-4,.,.
Cc1cccc(-c2cccc(NC(=O)C3CCCN(C(=O)c4csc(C)n4)C3)c2)c1 (centres undefined),19,7,7,42*,25,-35,18
CN(CC(=O)Nc1cccc(F)c1)C(=O)c1cccc(S(=O)(=O)N2CCN(Cc3ccccc3)CC2)c1,10,13,9,26,15,.,.
COc1cc(/C=C/C(=O)Nc2ccc(OC)c(S(=O)(=O)N3CCOCC3)c2)ccc1OC(F)F,13,35,29,38*,17,13*,31
O=C(NC1CCN(c2ncccn2)CC1)c1ccccc1Cl,-4,3,1,-10,10,.,.
CN1CCN(c2ccc(CNS(=O)(=O)c3ccccc3)cc2)CC1,2,-3,5,21,6,.,.
CC(C)NC(=O)N1CCCN(c2nc3ccc(Cl)cc3s2)CC1,-6,-16,9,41*,12,-31,5
Nc1nc2cc3c(cc2cc1C(=O)NCCc1c[nH]c2ccccc12)OCO3,.,14,.,66*,.,-2,52*
CC(=O)N1CCSc2ccc(S(=O)(=O)Nc3cccc(C)c3)cc21,17,1,12,37*,26,-5,7
Cc1nn(C(C)C)c(C)c1CN1CCCC(C(=O)c2cccc(OC(C)C)c2)C1 (centres undefined),13,29,9,37*,-4,1,16
CCCCCNCc1ccc(Cl)cc1,-8,-5,20,-3,-9,.,.
O=C(CN1CCN(Cc2ccc(Cl)cc2)C1=O)NCCCN1CCOCC1,35,-5,31,3,14,.,.
O=C(CCCOc1ccccc1)Nc1ccc(Cl)c(S(=O)(=O)N2CCOCC2)c1,12,32,18,49*,21,8,28
COc1ccc(NC(=O)Cn2c(C)cc(=O)c3ccccc32)cc1,3,16,21,55*,42,0,26
Cc1cccc(C(=O)N2CCc3cc(-c4nc(NC(=O)CN5CCCC5)sc4C)ccc32)c1,-3,-13,14,2,23,.,.
COc1ccc(Oc2nc(C)nc3c2oc2ccccc23)cc1,0,25,5,42*,17,-1,12
CCC(=O)N1CCCc2cc(S(=O)(=O)N3CCN(c4ncccn4)CC3)ccc21,11,-25,12,-9,15,.,.
CC(=NNc1ccc2ccccc2n1)c1ccccc1O,-30,-60,-6,-28,-75,.,.
Cc1ccc(C(=O)NC2CCCCN(C)C2=O)c(C)c1 (centres undefined),.,12,.,-5,.,.,.
O=C(Nc1cccc(-c2ccc(N3CCCCC3)nn2)c1)C(F)(F)F,-36,14,-60,20,-58,.,.
COc1ccc(/C=C/C(=O)Nc2ccccc2C)cc1S(=O)(=O)N1CCOCC1,-14,-13,0,48*,-36,-80,-20
SMILES,SRC1 inh,NCOA2 inhibitor,NCOA3 inh,COUP-TFII inh,NR5A2 inv ag,VP16 Luc counter,COUP-TFII conf
O=C(CCCN1C(=O)/C(=C/c2ccccc2Cl)SC1=S)NNC(=O)c1ccccc1Cl,52,83*,60,69*,46,69*,71*
CN(CC(=O)Nc1ccccc1Cl)C(=O)c1cccc(S(=O)(=O)N2CCN(c3ccccc3)CC2)c1,2,-5,10,43*,10,6,19
CC1CN(C(=O)COC(=O)Cc2c(Cl)cccc2Cl)CC(C)O1 (centres undefined),-22,-2,-2,11,-29,.,.
Cc1csc2ncnc(N3CCN(C(=O)Nc4ccc(OC(F)(F)F)cc4)CC3)c12,-7,41,32,39*,-2,6,28
O=C(c1ccc(F)cc1)C1CCN(c2ncnc3sccc23)CC1,.,.,.,63*,.,3,56*
COc1cc2ccccc2cc1C(=O)O,1,-38,9,1,-5,.,.
O=C(c1cccc(S(=O)(=O)N2CCN(c3ccc(F)cc3)CC2)c1)N1CCCC(C(F)(F)F)C1 (centres undefined),20,27,20,63*,36,-4,45*
CCC(C)Nc1nc2c(c(=O)n(C)c(=O)n2C)n1Cc1ccc(Cl)cc1 (centres undefined),6,-9,-1,3,7,.,.
COc1ccc(NS(=O)(=O)c2cccc(C(=O)NN=Cc3ccc(OC)cc3OC)c2)cc1,0,9,-2,38*,-1,-7,-5
COC(=O)[C@]12C[C@H](CC(=O)N3CCN(C(=O)c4ccco4)CC3)C(=O)N(Cc3ccccc3)C1=C[C@H](C(C)C)O[C@@H]2C1CC1,.,3,.,-26,.,.,.
COc1ccccc1CNc1nc(NCC2CC2)nc2ccsc12,-3,16,4,47*,2,-8,13
COc1ccc(C(=O)O)cc1S(=O)(=O)NCCN(C)C,11,2,5,0,26,.,.
Cc1cc(=O)[nH]c(SCC(=O)/C=C2\N(C)c3ccccc3C2(C)C)n1,1,27,17,42*,3,6,9
CCCCC(NC(=O)Cc1c(C)c2cc3c4c(oc3cc2oc1=O)CCCC4)C(=O)O (centres undefined),0,-21,4,-4,-8,.,.
CCn1cc(/C=C/c2cc[n+](C)cc2)c2ccccc21,38,-31,33,42*,42,9,20
CC(=O)NC(C)CCc1ccccc1 (centres undefined),-31,5,24,-21,1,.,.
CCCn1nc(C(=O)Nc2ccc3nc(N4CCOCC4)sc3c2)ccc1=O,1,14,11,43*,35,10,36
CNC(=O)CCc1nc(-c2ccc(C(C)(C)C)cc2)no1,-78,2,-69,-14,-89,.,.
